PostGolgi ctrl – growth of the yeast control strain, post-Golgi counter-screen; inhibition, % at 10 µM; efflux-deficient yeast background strain, growth absorbance A615, 16 h; actives 5% (n = 98,000)
CYP2C9 act – activators of human CYP2C9. AID 1024. activation factor at 5 µM. P11712. actives 1.4% (n = 96,000). recombinant CYP2C9, luciferin-H conversion, luminescence; stronger effect = higher value; factor 1 = untreated enzyme, 0 = blocked;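 active = activation factor of 2 or more for CYP2C9 at a 5 µM dose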
CYP2C19 inhib – inhibitors of human CYP2C19 | CYP2C19 Supersomes, luciferin-H EGE luminescence, 30 min | inhibition, % at 5 µM | actives 21% (n = 96,000);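 active = CYP2C19 inhibition above a set limit at 5 µM in the primary screen, cut at about 50% in these data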
Target sequence (P33261 whole entry, looked up): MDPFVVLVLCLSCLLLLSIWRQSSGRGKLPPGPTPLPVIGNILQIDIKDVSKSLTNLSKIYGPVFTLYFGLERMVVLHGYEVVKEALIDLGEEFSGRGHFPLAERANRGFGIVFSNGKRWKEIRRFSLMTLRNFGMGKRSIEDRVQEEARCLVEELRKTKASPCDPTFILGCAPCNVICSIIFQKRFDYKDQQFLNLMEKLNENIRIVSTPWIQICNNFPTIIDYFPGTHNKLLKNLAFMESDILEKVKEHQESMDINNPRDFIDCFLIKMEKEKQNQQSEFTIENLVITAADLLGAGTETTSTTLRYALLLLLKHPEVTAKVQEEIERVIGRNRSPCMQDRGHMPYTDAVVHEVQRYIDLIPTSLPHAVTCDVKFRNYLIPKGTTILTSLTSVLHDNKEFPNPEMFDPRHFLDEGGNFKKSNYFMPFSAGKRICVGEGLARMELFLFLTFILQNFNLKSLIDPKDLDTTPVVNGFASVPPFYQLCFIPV
PostGolgi yeast – growth inhibition of a yeast mutant, post-Golgi transport screen | post-Golgi transport phenotypic cell assay | inhibition, % at 10 µM | actives 0.9% (n = 98,000);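 note: yeast cells grown in 1536-well plates; yeast grown about 18 h at 30C before absorbance read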
CYP2C19 act – activators of human cytochrome P450 2C19 | P33261 | activation factor at 5 µM | 96,000 tested, under 10 active | recombinant CYP2C19, luciferin-H EGE luminescence; stronger effect = higher value; 0 = fully inhibited enzyme, 1 = untreated enzyme | AID 1025;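 active = activation factor of at least 2 at 5 µM in the primary screen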
CYP2C9 inhib – blocks human cytochrome P450 2C9; P11712; CYP2C9 Supersomes, luciferin-H conversion, luminescence; inhibition, % at 5 µM; actives 20% (n = 96,000); AID 777;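 active = blocking of liver enzyme CYP2C9 beyond about 50% at 5 µM, limit read from the data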
Of the large screens only hits and unclear results are named; the others gave an inactive call. The list is not random: actives were taken first. Their share in the collection is about 32%. Cut-off read from the data, not from the text of the source, unless noted: active = inhibition above about 30%; inactive = the rest.

CC(NC(=O)CC1Nc2ccccc2NC1=O)c1ccccc1 (configuration not stated)	none
CCOCCCNC(=O)C(c1ccc(C)cc1)N(Cc1ccc2c(c1)OCO2)C(=O)c1cnccn1 (configuration not stated)	none
c1ccc(NCn2cncn2)nc1	none
CCn1cc([N+](=O)[O-])c(C(=O)Nc2ccc(Br)cn2)n1	CYP2C19 inhib 82
CCOC(=O)CNc1nnc(SCC(=O)OCC)[nH]c1=O	none
CCS(=O)(=O)n1nc(-c2ccc(C)cc2)nc1N	none
CCN=C1SC(C(=O)NCCc2ccccc2)CC(=O)N1CC (configuration not stated)	CYP2C19 inhib 64.2
CC1(C)N=C(N)NC(Nc2ccccc2)=N1	none (no result: CYP2C9 act, CYP2C19 inhib, CYP2C19 act, CYP2C9 inhib)
O=C(O)c1ccc2c(c1)C(=O)N(C(Cc1ccc(O)cc1)C(=O)O)C2=O (configuration not stated)	none
CC(=O)c1cccc(NC(=O)c2cc3nc(C)cc(C)n3n2)c1	none
CS(=O)(=O)N(CC(=O)NC1CCCCCC1)Cc1ccccc1	CYP2C19 inhib 86.6
Cc1cccc(OCC(=O)Nc2cccc(-c3nnc(-c4ccccc4)o3)c2)c1C	CYP2C19 inhib 74.1, CYP2C9 inhib 90.2
Cc1ccc(S(=O)(=O)NC(=O)c2cc(C)n(-c3cc(S(=O)(=O)N4CCOCC4)ccc3N3CCCC3)c2C)cc1	none
CN(C)S(=O)(=O)N(CC(=O)N(Cc1ccccc1)Cc1ccccc1)c1ccccc1	PostGolgi ctrl 34, CYP2C19 inhib 81, CYP2C9 inhib 85
O=C(NCc1ccco1)c1cccc(F)c1	none
COc1ccc(OCC(O)CNc2ccc(Br)cc2)cc1 (configuration not stated)	CYP2C19 inhib 96.7, CYP2C9 inhib 89.6
COc1ccc(OCCSc2ncccn2)cc1	PostGolgi ctrl 32.8, CYP2C19 inhib 87.4
CCCOc1ccc(-c2nnn(CC(=O)Nc3cccc(C(=O)OC)c3)n2)cc1	CYP2C9 inhib 92 (no result: PostGolgi ctrl, PostGolgi yeast)
CCCCN(CCCC)c1cc(C)nc(-c2ccccc2O)n1	none
CSc1ccccc1N=Cc1nc(-c2ccccc2)oc1O	CYP2C19 inhib 68
O=C(CSc1ccccc1C(=O)NCCCN1CCCC1=O)NCc1ccco1	none
CC(Sc1ccc2c(c1)OCCO2)C(=O)Nc1ccc2c(c1)OCO2 (configuration not stated)	CYP2C19 inhib 100, CYP2C9 inhib 90
CCN(Cc1ccccc1)Cc1c(F)cccc1F	none
COc1ccc(/C(C)=N/NC(=O)c2nc(C)cc(C)n2)cc1	CYP2C9 act 2.3
COCCNC(=O)COc1ccc(C)cc1C	CYP2C19 inhib 67
Cc1nnc(-c2cccc(Br)c2)c2cn(-c3ccccc3)nc12	PostGolgi yeast 94
CCCCCOC(=O)C1=C(C)Nc2nnnn2C1c1ccccc1Cl (configuration not stated)	PostGolgi ctrl 47.7, PostGolgi yeast 45.5
Cc1ccc(-c2ccc(/C=C(\C#N)C(=O)Nc3cc(C)nn3-c3ccccc3)o2)cc1	none
CC(C)(C)NS(=O)(=O)c1cnc(Cl)c(Cl)c1	CYP2C19 inhib 90.2
COc1cccc(-n2nc(-c3ccnn3-c3ccccc3)c(=O)n(C)c2=O)c1	CYP2C19 inhib 61.7
O=C(NCc1ccc(F)cc1)c1ccc(CS(=O)(=O)Cc2ccccc2F)o1	none
COc1ccc2c(Cl)c(-c3nnc4n3CCCCC4)sc2c1	none
CCOc1cc(CNCCO)cc(Br)c1OCc1ccccc1Cl	CYP2C19 inhib 55
Cc1ccc(NC2SC(=O)N(Cc3cccc(C(=O)O)c3)C2=O)cc1 (configuration not stated)	none
COC(=O)C(C#N)c1nc2ccccc2nc1N1CCN(Cc2ccc3c(c2)OCO3)CC1 (configuration not stated)	CYP2C19 inhib 50 (no result: PostGolgi ctrl, PostGolgi yeast)
CN1CCN(C(=O)CSc2nc(-c3cccs3)cc(-c3cccs3)c2C#N)CC1	CYP2C19 inhib 85.8, CYP2C9 inhib 78.2
CC(C)C(=O)NC(Nc1cccc2cccnc12)C(Cl)(Cl)Cl (configuration not stated)	CYP2C19 inhib 59, CYP2C9 inhib 63
OCCn1c(-c2ccc3c(c2)OCO3)csc1=Nc1ccccc1	CYP2C19 inhib 96.1, CYP2C9 inhib 86.6
O=C(CN1C(=O)C2CC=C(Cl)CC2C1=O)NCc1ccccc1 (configuration not stated)	none
COCCn1c(SCc2nnc(-c3ccccc3)o2)nc2sc3c(c2c1=O)CCC3	PostGolgi ctrl 96.1, CYP2C9 inhib 87.1
N#Cc1c(-c2ccco2)nc(NCC2CCCO2)[nH]c1=O (configuration not stated)	none
CCCCCCC(C)n1cc(C(C)=O)c(=O)[nH]c1=O (configuration not stated)	none
CCOC(=O)c1ccc(NS(C)(=O)=O)cc1	none
C/C(N)=C(/C#N)C(=O)COC(=O)CCSc1ccccc1	CYP2C19 inhib 68
Cc1n[nH]c(=O)nc1NCc1ccccc1Cl	none
COC(CNC(=O)c1cc(C)nn1-c1ccccc1)OC	none
CSc1nc(-c2ccccc2)nn1S(=O)(=O)c1ccc(Cl)cc1	none
CCCc1nc(N)c(C#N)c(N)c1C#N	none
CCS(=O)(=O)Nc1ccc(C(=O)OC)cc1	CYP2C19 inhib 64, CYP2C9 inhib 69
CCOc1ccc(N(CC(=O)Nc2ccc(OC)cc2)S(=O)(=O)c2c(C)noc2C)cc1	none
O=S(=O)(NCc1ccccc1)c1ccc(Cl)cc1	CYP2C19 inhib 80, CYP2C9 inhib 72
O=[N+]([O-])c1cc(S(=O)(=O)C(F)(F)F)ccc1Sc1nc2ccccc2[nH]1	PostGolgi ctrl 70.1, CYP2C19 inhib 89.7, CYP2C9 inhib 76.3
CCCOc1cccc(-c2cc(C(=O)NNC(=S)NCC)c3ccccc3n2)c1	CYP2C9 inhib 70
O=C(c1ccco1)N1CCN(C(=O)c2cccs2)CC1	CYP2C19 inhib 52
O=C(c1ccc(S(=O)(=O)N2CCOCC2)cc1)N1CCN=C1SCc1cccnc1	none
